High-throughput results deposited in PubChem by National Center for Advancing Translational Sciences (NCATS).
ERG-DNA inh = ERG Ets/DNA interaction inhibition; P11308; fluorescence polarization, His-ERG Ets domain / labelled DNA; Potency, µM (doses to about 76.9 µM), for the others: top-dose FP activity, negative = inhibition, most hits filed as inhibitors; 370,000 compounds, 0.028% hits; active means well fitted inhibition curve with a large enough effect in the polarisation, with a control signal flat; inconclusive means small, poorly fitted or top-dose-only effect, or effect the other way, or a change in a side signal; inactive means no such curve, though single readings can be large or run the other way; the % refers to the polarisation;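 further: polarization taken with two DNA probes labelled with fluorescein and Texas red; potency means the concentration at half of the fitted maximal effect; % of control where 0% means no effect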
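His-tagged ERG Ets domain (1 uM in the protein solution; 300mM KCl, 50mM Tris-HCl, 1mM EDTA, 1mM DTT, pH 7.5) received compound, then a probe mix of 5 nM fluorescein-DNA and 100nM Texas-615-DNA. Fluorescence polarization was read for both dyes.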
RORgamma inh = ROR gamma (mouse) transcription inhibition. Potency, µM (series often up to 53.6 µM), for the others: at the highest dose activity change, negative = inhibition, hits mostly inhibitors. 310,000 compounds, 5.4% hits. Drosophila S2 Gal4-RORgamma UAS-luciferase reporter, 20 h. AID 2551. P51450; further: potency means the concentration at half of the fitted maximal effect; on the % scale 0 is the no-effect control and ±100 the full control effect; nearly all actives have a fitted effect of over 60% in size
Target sequence (P51450 whole entry, looked up, the tested form may be a part): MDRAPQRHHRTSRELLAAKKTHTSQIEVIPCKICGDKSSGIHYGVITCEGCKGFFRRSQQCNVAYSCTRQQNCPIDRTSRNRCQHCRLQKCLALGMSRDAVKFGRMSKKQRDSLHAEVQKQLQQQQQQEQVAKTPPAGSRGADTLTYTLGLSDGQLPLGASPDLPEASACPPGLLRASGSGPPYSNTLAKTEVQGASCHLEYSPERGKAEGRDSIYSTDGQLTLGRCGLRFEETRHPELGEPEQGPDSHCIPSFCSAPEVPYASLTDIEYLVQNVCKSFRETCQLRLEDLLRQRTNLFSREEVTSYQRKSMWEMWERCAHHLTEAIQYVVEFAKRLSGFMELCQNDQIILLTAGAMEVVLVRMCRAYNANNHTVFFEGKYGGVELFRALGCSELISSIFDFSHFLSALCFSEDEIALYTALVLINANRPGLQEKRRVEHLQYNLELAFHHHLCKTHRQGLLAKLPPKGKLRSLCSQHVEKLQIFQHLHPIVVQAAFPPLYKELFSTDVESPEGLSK
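A Gal4/UAS one-hybrid system in insect cells: metallothionein-promoter Gal4–ROR gamma fusion plus Photinus luciferase reporter. Copper sulfate 700 uM final, 20 hr ambient incubation, luminescent detection after 10 min with reagent.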
a7 integrin act = integrin-mediated muscular dystrophy alleviation activation. 350,000 compounds, 0.064% hits. Potency, µM (doses to about 38.3 µM), inactives show top-dose activation, actives largely listed as activators. alpha7betagal myoblasts, beta-gal FDG fluorescence, 48 h. AID 624291;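 further: potency means the concentration at half of the fitted maximal effect; 100% = response of the positive control SU9516; nearly all actives have a fitted effect of over 60% in size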
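alpha7betagal+/- myoblasts (passage 13, 250/well) treated 48 h at 37C with compounds at 1:260 dilution of DMSO stock. Lysed, then beta-galactosidase activity read as FDG fluorescence (ex 480/em 540) after 30 min, with pre-read for autofluorescence.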
Giardia kill = Giardia lamblia killing; activity change, % at 7.66 µM, hits read low; 340,000 compounds, 0.15% hits; Giardia lamblia trophozoite viability; AID 540267; in the data active means activity change below about -80%; inconclusive means between about -30% and that limit;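 further: parasites exposed to compound for two days anaerobically before the ATP read; on the % scale 0 is the no-effect control and ±100 the full control effect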
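Anaerobic 48 hrs incubation at 37 deg C of 100 trophozoites/well with test compounds; ATPLite 1-Step luminescence, 15-30 min RT, reports cellular ATP as viability.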
VP16 counter = Gal4-VP16 reporter inhibition counter-screen. Drosophila S2 Gal4-VP16 UAS-luciferase, luminescence, 20 h. Potency, µM (titrated, usually from 53.6 µM), inactives show at the top dose activity, negative = inhibition, most hits filed as inhibitors. 310,000 compounds, 3.5% hits;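 further: Gal4-VP16 expression switched on by copper sulfate through the metallothionein promoter; potency means the concentration at half of the fitted maximal effect; on the % scale 0 is the no-effect control and ±100 the full control effect; nearly all actives have a fitted effect of over 50% in size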
* = called active by the depositor; ? = inconclusive; . = not tested or not shown; ! = not active in a repeat; [ ] = another dose, or the depositor's remark. This excerpt belongs to a sample that is enriched for hits. Unless noted, the call rests on the fitted dose curve; in most records, active means well fitted curve in the direction sought with a large enough effect; inconclusive means small, poorly fitted or top-dose-only effect, or another doubt; inactive means no such curve, though single readings can be large; an effect the other way counts as inactive or inconclusive.

SMILES	ERG-DNA inh	RORgamma inh	a7 integrin act	Giardia kill	VP16 counter
CC(=O)O[C@H]1CC[C@]2(C)[C@H]3CC=C4[C@@H]5[C@@H](C)[C@H](C)CC[C@]5(C(=O)O)CC[C@@]4(C)[C@]3(C)CC[C@H]2C1(C)C	.	?	.	.	8%
CC(C)(C)c1ccc(-n2ncc3c2CCCC3NC(=O)C2(C(N)=O)CC2)cc1 (centres undefined)	0%	?	-20%	19	2.5µM*
COCCn1c(=O)[nH]c2cc(C(=O)N3CCN(c4ccccc4OC)CC3)ccc2c1=O	0%	-3%	26%	-11	-4%
O=C(NCc1cccc(Cl)c1)c1cccc(S(=O)(=O)N2CCCC2)c1	3%	.	?	?	.
Cc1cccc(C)c1NC(=O)C(C)Sc1n[nH]c(-c2ccncc2)n1 (centres undefined)	13%	?	6%	-19	-5%
Cc1ccsc1/C=N/n1c(COc2ccccc2)n[nH]c1=S	1%	6.3µM*	24%	-7	6.3µM*
COc1cccc(NC(=S)NC(C)c2ccc(OC)c(OC)c2)c1 (centres undefined)	0%	7.9µM*	1%	-4	?
O=C(NC1CC(=O)N(c2cccc(F)c2)C1)C1CCCC1 (centres undefined)	0%	.	.	.	.
CC1=CC(=O)c2ccccc2C1=O	30%	11µM*!	.	11	7.9µM*
CCc1ccc(C(O)(CNCc2ccccc2)c2ccccc2)cc1 (centres undefined)	-10%	-19%	-46%	17	13µM*
C/C(=N\Nc1cccc2cccnc12)c1ccccn1	7%	0.63µM*	-29%	?	4µM*
O=C(CSc1ccccc1)Nc1nnc(COc2ccc(Cl)cc2)s1	23%	11µM*	?	-11	?
CCOc1ccccc1C1c2[nH]c3ccccc3c2C[C@H]2C(=O)N(C3CC3)CC(=O)N12 (some centres undefined)	-13%	19%	-20%	-21	-2%
C=CCn1c(O)c(N=NC(=S)Nc2ccc(OC)cc2)c2ccccc21	0%	3.2µM*	13%	3	4µM*
Cc1cccc(Nc2nc(N)nc(CN3CCN(c4ccccc4F)CC3)n2)c1	-4%	.	-49%	44	.
Cc1ccc2c(c1)-c1[nH]c(=S)ncc1CS2	2%	2.2µM*	4%	-14	-13%
CCn1c(C)nc2cc(C(=O)N/N=C/c3cccc(OC)c3O)ccc21	16%	0.32µM*	-26%	5	0.71µM*
Cc1ccc(C(=O)N(C)c2nnc(-c3ccncc3)s2)cc1	-10%	-18%	6%	-4	-3%
COc1ccc(-c2nn(-c3ccccc3)cc2/C=N/n2cnnc2)cc1OC	-6%	7%	-12%	-16	2%
Cc1ccc(NC(=O)c2cc3nc(-c4ccccc4)cc(-c4ccccc4)n3n2)cc1	0%	.	.	.	.
CCC(=O)NC(=S)Nc1ccccc1C(=O)OC	-1%	13µM*	8%	?	?
CC1(C)CC(=O)C2=C(C1)OC(N)=C(C#N)C21CCN(Cc2ccccc2)CC1	0%	6%	-17%	-8	-1%
COc1cccc(Oc2cn[nH]c2-c2ccc(O)cc2O)c1	.	?	27%	-7	?
CCc1nnc(NC(=O)c2ccc(S(=O)(=O)N(CCOC)CCOC)cc2)o1	-10%	2.2µM*	17%	-7	6.3µM*
CCC1CCCCN1C(=S)NC1CCCCC1 (centres undefined)	2%	10µM*	-19%	-16	?
SMILES	ERG-DNA inh	RORgamma inh	a7 integrin act	Giardia kill	VP16 counter
Cc1ccc(-c2ccc(/C=N/N3C(=O)C4C5C=CC(CC5)C4C3=O)o2)c([N+](=O)[O-])c1 (centres undefined)	.	27%	-27%	-102*	-10%
Cc1oc(-c2cccc(C(F)(F)F)c2)nc1CN1CCC[C@H]1CO	15%	11%	18%	2	0%
Cc1cc(C)cc(Cn2ncc(Cl)c(Cl)c2=O)c1	.	?	-54%	5	11µM*
Cc1cccc(C(=O)Nc2nc(-c3ccc(Br)cc3)ns2)c1	11%	.	.	.	.
CCn1cc(C2=NCCO2)c2ccccc21	-2%	20µM*	-6%	16	-17%
O=C(NNc1nc(-c2ccccc2)cs1)c1ccc(F)cc1	5%	2µM*	16%	26	11µM*
CCc1ccc(OCC(=O)NC(NC(=S)Nc2ccccc2OC)C(Cl)(Cl)Cl)cc1 (centres undefined)	26%	?	-18%	15	?
CCc1nnc(NC(=O)CSc2nnc(Cc3cc(=O)[nH]c(=O)[nH]3)n2-c2cccc(OC)c2)s1	6%	21%	12%	5	-7%
Cc1ccc(NC(=O)COc2ccccc2C(=O)Nc2ccccc2)cc1Cl	0%	32%	18%	-7	-17%
CC(C)n1cc(/C=N/NC(=O)COc2cccc3cccnc23)c2ccccc21	?	?	-31%	1	?
CCNc1nc(NCC)nc(N(CC)C(N)=S)n1	13%	5µM*	-11%	-11	?
S=c1[nH]nc(CSc2nc3ccccc3s2)n1C1CCCCC1	2%	0.2µM*	-11%	-6	1.3µM*
O=[N+]([O-])c1ccc(NC(c2ccccc2)c2ccc3cccnc3c2O)cc1 (centres undefined)	-1%	.	-28%	11	.
CC1(C)OC(=O)C2(Cc3c(F)cccc3N3CCCC32)C(=O)O1 (centres undefined)	.	.	.	20	.
Cc1cc(C)n(Cc2ccc(C(=O)N/N=C/c3ccc(-c4ccc([N+](=O)[O-])cc4)o3)o2)n1	-15%	8.9µM*	-23%	4	6.3µM*
CC1=CC(C)(C)Nc2ccc(OC(=O)CCN3C(=O)c4ccccc4C3=O)cc21	-16%	?	-27%	-10	5.6µM*
CN(c1ccccc1)S(=O)(=O)c1ccc(NC(=S)NC(=O)C2CC2)cc1	-5%	11µM*	-7%	-6	?
Cc1cccc2c(=O)cc(CSc3ccccc3NC(=O)C(C)(C)C)[nH]c12	5%	.	.	.	.
CCOC(=O)N1CCN(C(=O)c2ccc3c(=O)n(-c4ccc(F)cc4)c(=S)[nH]c3c2)CC1	-1%	-11%	43%	-2	-8%
S=C(NCc1cccnc1)Nc1ccc2c(c1)OCO2	-1%	-12%	6%	3	1%
CCn1cc(C(=O)C(F)(F)F)c2ccccc21	1%	5%	13%	-14	-12%
O=C(c1cc(Br)ccc1O)N(Cc1ccco1)Cc1cccs1	.	.	.	9	.
CC(C)C[C@H](NC(=O)[C@H](CO)NC(=O)[C@@H]1CCCN1C(=O)[C@H](Cc1ccc(O)cc1)NC(=O)[C@H](CC(C)C)NC(=O)[C@H](CC(C)C)NC(=O)[C@@H]1CCCN1C(=O)[C@@H](NC(=O)[C@H](CO)NC(=O)[C@H](CO)NC(=O)[C@H](CO)NC(=O)[C@H](CO)NC(=O)[C@@H]1CCCN1C(=O)[C@@H](NC(=O)[C@@H](N)CO)C(C)C)[C@@H](C)O)C(=O)N[C@@H](C)C(=O)N[C@@H](CC(C)C)C(=O)N1CCC[C@H]1C(=O)N[C@@H](C)C(=O)N1CCC[C@H]1C(=O)O	.	8%	.	.	-5%
CNC(=O)c1cc2c(cn1)[nH]c1ccccc12	16%	-43%	.	-2	-7%
